Data as given in PubChem BioAssay AID1159580 (chemical genetic matrix, 2015).
Values joined by “and” are separate entries in the source; they are usually repeats but may differ in a detail not shown here. Equal values may be shown once. Among all 5,500 compounds or so, about 2,000 (36%) were called active. About 18% were inconclusive and are not listed. Rule as the data show it: active = normalized growth mostly below about 0.91 (no sharp cut-off); inconclusive = no clear call, values can overlap the other calls; inactive = mostly above about 0.92. Some of the results follow.

Assay: chemical genetic growth profiling, strain panel (AID 1159580);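 also: tested at 20 µM; growth read once vehicle control cultures reached saturation at 30 °C; 1 = growth at the plate median or of vehicle wells; lower values mean less growth of the strain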
Details: growth OD

Measured: normalized growth

COc1ccc(C(=O)O)cc1OC
inactive: S. cerevisiae deletion strains, locus YAL013W, strain DEP1, active compounds read low 1.02 | S. cerevisiae deletion strains, locus YAL021C, strain ccr4, active compounds read low 0.981 | S. cerevisiae deletion strains, locus YAL026C, strain drs2, active compounds read low 0.996 | S. cerevisiae deletion strains, locus YAL030W, strain snc1, active compounds read low 0.995 | S. cerevisiae deletion strains, locus YBL061C, strain skt5, active compounds read low 1 | S. cerevisiae deletion strains, locus YBR009C, strain hhf1, active compounds read low 1.01 | S. cerevisiae deletion strains, locus YBR021W, strain FUR4, active compounds read low 1.02 | S. cerevisiae deletion strains, locus YBR023C, strain chs3, active compounds read low 1.01 | S. cerevisiae deletion strains, locus YBR171W, strain sec66, active compounds read low 0.996 | S. cerevisiae deletion strains, locus YBR229C, strain ROT2, active compounds read low 1 | S. cerevisiae deletion strains, locus YBR231C, strain swc5, active compounds read low 0.996 | S. cerevisiae deletion strains, locus YBR279W, strain paf1, active compounds read low 0.997 | S. cerevisiae deletion strains, locus YCL011C, strain gbp2, active compounds read low 1 | S. cerevisiae deletion strains, locus YCL016C, strain dcc1, active compounds read low 1 | S. cerevisiae deletion strains, locus YCL029C, strain bik1, active compounds read low 0.992 | S. cerevisiae deletion strains, locus YCL069W, strain vba3, active compounds read low 1 | S. cerevisiae deletion strains, locus YCR088W, strain abp1, active compounds read low 0.996 | S. cerevisiae deletion strains, locus YDL005C, strain med2, active compounds read low 0.996 | S. cerevisiae deletion strains, locus YDL035C, strain GPR1, active compounds read low 1.08 | S. cerevisiae deletion strains, locus YDL040C, strain nat1, active compounds read low 0.997 | S. cerevisiae deletion strains, locus YDL074C, strain BRE1, active compounds read low 1.17 | S. cerevisiae deletion strains, locus YDL101C, strain DUN1, active compounds read low 1 | S. cerevisiae deletion strains, locus YDL185W, strain tfp1, active compounds read low 0.988 | S. cerevisiae deletion strains, locus YDL192W, strain arf1, active compounds read low 1.03 | S. cerevisiae deletion strains, locus YDR001C, strain nth1, active compounds read low 0.994 | S. cerevisiae deletion strains, locus YDR069C, strain doa4, active compounds read low 1.01 | S. cerevisiae deletion strains, locus YDR101C, strain arx1, active compounds read low 1.01 | S. cerevisiae deletion strains, locus YDR137W, strain rgp1, active compounds read low 1.02 | S. cerevisiae deletion strains, locus YDR159W, strain sac3, active compounds read low 0.964 | S. cerevisiae deletion strains, locus YDR162C, strain NBP2, active compounds read low 1.04 | S. cerevisiae deletion strains, locus YDR195W, strain ref2 0.908 | S. cerevisiae deletion strains, locus YDR297W, strain sur2, active compounds read low 1 | S. cerevisiae deletion strains, locus YDR318W, strain mcm21, active compounds read low 1 | S. cerevisiae deletion strains, locus YDR334W, strain swr1, active compounds read low 0.998 | S. cerevisiae deletion strains, locus YDR335W, strain msn5, active compounds read low 1 | S. cerevisiae deletion strains, locus YDR388W, active compounds read low 1 | S. cerevisiae deletion strains, locus YDR392W, strain spt3, active compounds read low 0.984 | S. cerevisiae deletion strains, locus YDR502C, strain sam2, active compounds read low 0.991 | S. cerevisiae deletion strains, locus YEL003W, strain gim4, active compounds read low 0.992 | S. cerevisiae deletion strains, locus YEL037C, strain rad23, active compounds read low 0.989 | S. cerevisiae deletion strains, locus YEL061C, strain CIN8 (second series), active compounds read low 0.998 | S. cerevisiae deletion strains, locus YER015W, strain faa2, active compounds read low 0.992 | S. cerevisiae deletion strains, locus YER016W, strain bim1, active compounds read low 1.01 | S. cerevisiae deletion strains, locus YER110C, active compounds read low 0.978 | S. cerevisiae deletion strains, locus YER111C, strain swi4, active compounds read low 1.01 | S. cerevisiae deletion strains, locus YER155C, strain BEM2 (second series), active compounds read low 0.988 | S. cerevisiae deletion strains, locus YER155C, strain BEM2, active compounds read low 0.994 | S. cerevisiae deletion strains, locus YER167W, strain BCK2, active compounds read low 0.999 | S. cerevisiae deletion strains, locus YFR010W, strain ubp6, active compounds read low 0.993 | S. cerevisiae deletion strains, locus YGL078C, strain dbp3, active compounds read low 0.99 | S. cerevisiae deletion strains, locus YGL086W, strain mad1, active compounds read low 1.01 | S. cerevisiae deletion strains, locus YGL167C, strain pmr1, active compounds read low 0.999 | S. cerevisiae deletion strains, locus YGL173C, strain kem1, active compounds read low 0.998 | S. cerevisiae deletion strains, locus YGL227W, strain vid30, active compounds read low 1.03 | S. cerevisiae deletion strains, locus YGL240W, strain doc1, active compounds read low 0.998 | S. cerevisiae deletion strains, locus YGL248W, strain PDE1, active compounds read low 1.05 | S. cerevisiae deletion strains, locus YGL253W, strain hxk2, active compounds read low 1.01 | S. cerevisiae deletion strains, locus YGR078C, strain PAC10, active compounds read low 1.04 | S. cerevisiae deletion strains, locus YGR135W, strain pre9, active compounds read low 0.988 | S. cerevisiae deletion strains, locus YGR252W, strain gcn5, active compounds read low 1.03 | S. cerevisiae deletion strains, locus YHR013C, strain ard1, active compounds read low 0.978 | S. cerevisiae deletion strains, locus YHR027C, strain rpn1, active compounds read low 1.01 | S. cerevisiae deletion strains, locus YHR030C, strain SLT2, active compounds read low 1 and 0.99 | S. cerevisiae deletion strains, locus YHR079C, strain IRE1 (second series), active compounds read low 0.987 | S. cerevisiae deletion strains, locus YHR079C, strain IRE1, active compounds read low 0.961 | S. cerevisiae deletion strains, locus YHR094C, strain hxt1, active compounds read low 0.972 | S. cerevisiae deletion strains, locus YHR129C, strain ARP1, active compounds read low 1.03 | S. cerevisiae deletion strains, locus YHR142W, strain chs7, active compounds read low 1.01 | S. cerevisiae deletion strains, locus YHR200W, strain rpn10, active compounds read low 0.993 | S. cerevisiae deletion strains, locus YIL066C, strain RNR3, active compounds read low 1.03 | S. cerevisiae deletion strains, locus YIL073C, strain SPO22, active compounds read low 1.02 | S. cerevisiae deletion strains, locus YIL125W, strain kgd1, active compounds read low 0.992 | S. cerevisiae deletion strains, locus YIR030C, strain dcg1, active compounds read low 0.985 | S. cerevisiae deletion strains, locus YJL092W, strain hpr5, active compounds read low 0.985 | S. cerevisiae deletion strains, locus YJL095W, strain BCK1 (second series), active compounds read low 0.985 | S. cerevisiae deletion strains, locus YJL095W, strain BCK1, active compounds read low 1.06 and 0.982 | S. cerevisiae deletion strains, locus YJL115W, strain asf1, active compounds read low 0.995 | S. cerevisiae deletion strains, locus YJL129C, strain trk1, active compounds read low 1.04 | S. cerevisiae deletion strains, locus YJL134W, strain LCB3, active compounds read low 0.995 | S. cerevisiae deletion strains, locus YJL154C, strain vps35, active compounds read low 0.992 | S. cerevisiae deletion strains, locus YJL164C, strain tpk1, active compounds read low 1 | S. cerevisiae deletion strains, locus YJL166W, strain qcr8, active compounds read low 1.01 | S. cerevisiae deletion strains, locus YJL168C, strain set2, active compounds read low 0.993 | S. cerevisiae deletion strains, locus YJL187C, strain SWE1 (second series), active compounds read low 1.02 | S. cerevisiae deletion strains, locus YJR066W, strain TOR1, active compounds read low 0.996 | S. cerevisiae deletion strains, locus YKL009W, strain mrt4, active compounds read low 1.02 | S. cerevisiae deletion strains, locus YKL068W, active compounds read low 0.983 | S. cerevisiae deletion strains, locus YKL085W, strain MDH1 (second series), active compounds read low 0.993 | S. cerevisiae deletion strains, locus YKL085W, strain MDH1, active compounds read low 0.993 | S. cerevisiae deletion strains, locus YKL160W, strain elf1, active compounds read low 1 | S. cerevisiae deletion strains, locus YKR001C, strain vps1, active compounds read low 1.05 | S. cerevisiae deletion strains, locus YKR026C, strain gcn3, active compounds read low 1 | S. cerevisiae deletion strains, locus YKR091W, strain srl3, active compounds read low 0.996 | S. cerevisiae deletion strains, locus YLL001W, strain dnm1, active compounds read low 0.997 | S. cerevisiae deletion strains, locus YLL026W, active compounds read low 0.999 | S. cerevisiae deletion strains, locus YLL041C, strain sdh2, active compounds read low 0.992 | S. cerevisiae deletion strains, locus YLR027C, strain aat2, active compounds read low 1 | S. cerevisiae deletion strains, locus YLR039C, strain RIC1, active compounds read low 1.22 | S. cerevisiae deletion strains, locus YLR058C, strain SHM2, active compounds read low 1.01 | S. cerevisiae deletion strains, locus YLR102C, strain apc9, active compounds read low 0.977 | S. cerevisiae deletion strains, locus YLR113W, strain HOG1, active compounds read low 0.982 | S. cerevisiae deletion strains, locus YLR221C, strain rsa3, active compounds read low 1.02 | S. cerevisiae deletion strains, locus YLR258W, strain gsy2, active compounds read low 1.01 | S. cerevisiae deletion strains, locus YLR262C, strain YPT6 (second series), active compounds read low 1.01 | S. cerevisiae deletion strains, locus YLR262C, strain YPT6, active compounds read low 1.2 | S. cerevisiae deletion strains, locus YLR268W, strain sec22, active compounds read low 1.05 | S. cerevisiae deletion strains, locus YLR320W, strain mms22, active compounds read low 1 | S. cerevisiae deletion strains, locus YLR330W, strain CHS5, active compounds read low 1.01 | S. cerevisiae deletion strains, locus YLR342W, strain FKS1 (second series), active compounds read low 1.07 | S. cerevisiae deletion strains, locus YLR342W, strain FKS1, active compounds read low 1 | S. cerevisiae deletion strains, locus YLR357W, strain rsc2, active compounds read low 0.981 | S. cerevisiae deletion strains, locus YLR370C, strain arc18, active compounds read low 1.01 | S. cerevisiae deletion strains, locus YLR371W, strain rom2, active compounds read low 0.991 | S. cerevisiae deletion strains, locus YLR384C, strain iki3, active compounds read low 1.01 | S. cerevisiae deletion strains, locus YLR418C, strain cdc73, active compounds read low 1.07 | S. cerevisiae deletion strains, locus YML016C, strain PPZ1, active compounds read low 1 | S. cerevisiae deletion strains, locus YML032C, strain rad52, active compounds read low 0.998 | S. cerevisiae deletion strains, locus YML120C, strain ndi1, active compounds read low 1.01 | S. cerevisiae deletion strains, locus YML124C, strain tub3, active compounds read low 0.989 | S. cerevisiae deletion strains, locus YMR058W, strain fet3, active compounds read low 1 | S. cerevisiae deletion strains, locus YMR078C, strain ctf18, active compounds read low 0.982 | S. cerevisiae deletion strains, locus YMR125W, strain sto1, active compounds read low 0.985 | S. cerevisiae deletion strains, locus YMR129W, active compounds read low 0.93 | S. cerevisiae deletion strains, locus YMR205C, strain PFK2, active compounds read low 1 | S. cerevisiae deletion strains, locus YMR223W, strain ubp8, active compounds read low 1 | S. cerevisiae deletion strains, locus YMR231W, strain pep5, active compounds read low 0.989 | S. cerevisiae deletion strains, locus YMR307W, strain GAS1, active compounds read low 1.14 | S. cerevisiae deletion strains, locus YNL067W, strain RPL9B, active compounds read low 1.01 | S. cerevisiae deletion strains, locus YNL071W, strain lat1, active compounds read low 0.99 | S. cerevisiae deletion strains, locus YNL128W, strain TEP1, active compounds read low 1.03 | S. cerevisiae deletion strains, locus YNL183C, strain NPR1, active compounds read low 0.921 | S. cerevisiae deletion strains, locus YNL209W, strain ssb2, active compounds read low 0.985 | S. cerevisiae deletion strains, locus YNL233W, strain BNI4, active compounds read low 1.04 | S. cerevisiae deletion strains, locus YNL248C, strain rpa49, active compounds read low 1 | S. cerevisiae deletion strains, locus YNL250W, strain rad50, active compounds read low 0.952 | S. cerevisiae deletion strains, locus YNL271C, strain bni1, active compounds read low 0.994 | S. cerevisiae deletion strains, locus YNL298W, strain CLA4, active compounds read low 0.997 | S. cerevisiae deletion strains, locus YNL307C, strain MCK1, active compounds read low 0.975 | S. cerevisiae deletion strains, locus YNL322C, strain KRE1 (second series), active compounds read low 0.986 | S. cerevisiae deletion strains, locus YNR049C, strain mso1, active compounds read low 0.987 | S. cerevisiae deletion strains, locus YNR052C, strain pop2, active compounds read low 0.969 | S. cerevisiae deletion strains, locus YOL006C, strain TOP1, active compounds read low 1.36 | S. cerevisiae deletion strains, locus YOL012C, strain htz1 0.898 | S. cerevisiae deletion strains, locus YOL147C, strain pex11, active compounds read low 0.997 | S. cerevisiae deletion strains, locus YOR001W, strain rrp6, active compounds read low 1.02 | S. cerevisiae deletion strains, locus YOR061W, strain CKA2, active compounds read low 1.01 | S. cerevisiae deletion strains, locus YOR069W, strain VPS5, active compounds read low 0.996 | S. cerevisiae deletion strains, locus YOR070C, strain gyp1, active compounds read low 1 | S. cerevisiae deletion strains, locus YOR080W, strain dia2, active compounds read low 0.996 | S. cerevisiae deletion strains, locus YOR083W, strain WHI5, active compounds read low 0.996 | S. cerevisiae deletion strains, locus YOR106W, strain vam3, active compounds read low 1.02 | S. cerevisiae deletion strains, locus YOR136W, strain idh2, active compounds read low 0.995 | S. cerevisiae deletion strains, locus YOR144C, strain elg1, active compounds read low 0.978 | S. cerevisiae deletion strains, locus YOR184W, strain ser1, active compounds read low 1.07 | S. cerevisiae deletion strains, locus YOR231W, strain MKK1, active compounds read low 0.979 | S. cerevisiae deletion strains, locus YOR265W, strain rbl2, active compounds read low 0.995 | S. cerevisiae deletion strains, locus YOR270C, strain vph1, active compounds read low 1.02 | S. cerevisiae deletion strains, locus YOR290C, strain snf2, active compounds read low 1.02 | S. cerevisiae deletion strains, locus YOR316C, strain cot1, active compounds read low 1.01 | S. cerevisiae deletion strains, locus YPL051W, strain arl3, active compounds read low 0.993 | S. cerevisiae deletion strains, locus YPL078C, strain atp4, active compounds read low 1 | S. cerevisiae deletion strains, locus YPL106C, strain sse1, active compounds read low 0.975 | S. cerevisiae deletion strains, locus YPL240C, strain hsp82, active compounds read low 1 | S. cerevisiae deletion strains, locus YPL256C, strain CLN2, active compounds read low 0.973 | S. cerevisiae deletion strains, locus YPR119W, strain clb2, active compounds read low 1 | S. cerevisiae deletion strains, locus YPR141C, strain kar3, active compounds read low 0.976 | S. cerevisiae deletion strains, locus YPR163C, strain tif3, active compounds read low 1.01 | S. cerevisiae deletion strains, locus YPR167C, strain met16, active compounds read low 1.02 | S. cerevisiae deletion strains, strain wtn01, active compounds read low 1.01 | S. cerevisiae strains, strain wild type, active compounds read low 1.06
